According to PubChem BioAssay AID651812 (National Center for Advancing Translational Sciences (NCATS), 2012):
The whole screen tested about 2,100 compounds, of which about 650 (31%) were called active. Inconclusive results (about 16%) are left out. Calls follow the shape of the dose curve; as a rule, active = well fitted inhibition curve with a large enough effect; inconclusive = small, poorly fitted or top-dose-only effect; inactive = flat fitted curve, though single readings scatter. The list shows a part of the results.

test: qHTS for inhibitors of Vif-A3G interactions: Cherry picks; conditions: HeLa A3G-eYFP + Vif (tagged APOBEC3G with the HIV-1 protein that degrades it), 24 h; Potency: eYFP fluorescence increase; series mostly up to 36.9 µM; activity, negative = fluorescence increase: at the top concentration; also: nearly all actives have a fitted effect of over 80% in size; as to activity, negative = fluorescence increase: % of control where 0% means no effect
Source text: The recent discovery and characterization of host restriction factors, which provide a potent defense to invading retroviruses, has provided new targets for antiviral drug development. APOBEC3G (A3G) and APOBEC3F (A3F) are potent cytidine deaminases that block HIV-1 replication; HIV-1 expresses the Vif protein, which counteracts A3G and A3F by binding to them and inducing their proteasomal degradation. The Vif-A3G and Vif-A3F interactions provide two potential targets for development of small molecules which can interfere with the ability of Vif to degrade A3G or A3F. […] To identify inhibitors that can interfere with Vif mediated degradation of A3G and A3F, we have developed Hela cell lines that stably express A3G or A3F tagged with eYFP at the C-terminal end (A3G-eYFP or A3F-eYFP, respectively) and Vif. In the absence of an inhibitor, Vif induces degradation of A3G-eYFP and A3F-eYFP, and the cells are not fluorescent. In the presence of an inhibitor, it is expected that Vif will be unable to degrade A3G-eYFP and/or A3F-eYFP, resulting in an increase in yellow fluorescence. In this assay, Vif A3G was screened against the cherry picks ordered from the MLSMR. NIH Chemical Genomics Center [NCGC] NIH Molecular Libraries Probe Centers Network [MLPCN] MLPCN Grant: MH093245 Assay Submitter (PI): Vinay Pathak, National Cancer Institute
A3G-Vif cells were harvested from T225 flask and resuspended in phenol free OPTI-MEM medium with 5% FBS. Then 5 uL of 140,000 cells/mL resuspended cells was dispensed into each well of low base Aurora COC 1,536-well plates (black walled, clear bottom) using a Multidrop Combi dispenser. After overnight culture at 37 deg C with 5% CO2, a total of 23 nL of compounds at 5 selected concentrations from the NPC or positive control (2 mM stock of MG132) in DMSO was transferred to each well of the assay plate using a pintool (Kalypsys, San Diego, CA), and the plates were further incubated at 37 deg C with 5% CO2 for 24 hours. After that, the plates were measured on Acumen Explorer (TTP Lab Tech). The fluorescence was detected by 488 nm/Ex and […].
Potency is read from the fitted curve at half-maximal effect.

| Structure (SMILES) | activity, negative = fluorescence increase | Potency |
| --- | --- | --- |
| CCN(CC)c1ccc(/C=N/N=C(N)N)c(O)c1 | -11.8% (inactive) |  |
| Cc1ccc([N+](=O)[O-])cc1-c1ccc(/C=C(\C#N)c2[nH]nc(N)c2C#N)o1 | -8.72% (inactive) |  |
| C=CCNC(=S)N/N=C(\C)c1ccc(OC)cc1 | 6.78% [at 46.1 µM] (inactive) |  |
| Cc1ccc(N=C2NC(=O)/C(=C/c3cn(C)c4ccccc34)S2)cc1C |  | 17.7 µM (active) |
| N#CC1=C(S)N(c2ccc(F)cc2)C2(CCCCC2)NC1=O | -2.54% [at 46.1 µM] (inactive) |  |
| CCc1c(C)nc(SCC(=O)c2cccs2)c(C#N)c1C | -25.4% (inactive) |  |
| O=[N+]([O-])c1cc(Cl)c2cccnc2c1O | -10.9% [at 46.1 µM] (inactive) |  |
| CCOc1cc(/C=C(/C#N)C(=O)Nc2ccc(O)cc2)cc(Br)c1O |  | 15.8 µM (active) |
| Cc1c2ccccc2nc2c(F)c(NC(C)C)c(F)c(F)c12 |  | 10.3 µM (active) |
| Cc1cc(C(F)(F)F)c(C#N)c(SCC(=O)Nc2nc3ccccc3s2)n1 |  | 18.4 µM (active) |
| O=C(Cc1ccccc1)N/N=C/c1ccc(-c2ccc([N+](=O)[O-])cc2)o1 |  | 17.7 µM (active) |
| CN1/C(=C\C=C(/C#N)C(=O)Nc2ccccc2F)C(C)(C)c2ccccc21 |  | 9.2 µM (active) |
| CC(C)CCNC(=O)c1ccc2c(c1)NC(=O)C(CS(=O)(=O)Cc1cccc(Br)c1)N2 (stereo unspecified) | 4.76% [at 46.1 µM] (inactive) |  |
| CCS(=O)(=O)Nc1cccc(C2=NN(C(=O)c3ccco3)C(c3ccco3)C2)c1 (stereo unspecified) | -1.87% (inactive) |  |
| O=C(N/N=C\C=C\c1ccc([N+](=O)[O-])o1)c1cccs1 |  | 15.8 µM (active) |
| O=C(CSc1nc2ccc(Nc3nc(N4CCOCC4)nc(N4CCOCC4)n3)cc2s1)Nc1ccccc1F |  | 5.8 µM (active) |
| COc1ccc(NCc2cc3cc4c(cc3n(CC(=O)Nc3cc(C)ccc3C)c2=O)OCCO4)cc1 |  | 2.31 µM (active) |
| O=C(CN1c2cccc3cccc(c23)S1(=O)=O)Nc1ccc(S(=O)(=O)N2CCOCC2)cc1 | -4.13% [at 46.1 µM] (inactive) |  |
| Cc1cc(N2CCCC2)ccc1/C=C1/C(=O)N(C)C(=S)N1C |  | 18.4 µM (active) |
| O=c1c2ccccc2nc(/C=C/c2ccc([N+](=O)[O-])o2)n1CCCO |  | 18.4 µM (active) |
| N#C/C=C/N1CCN(C(=O)c2ccco2)CC1 | -0.0719% (inactive) |  |
| O=C(CN1C(=O)S/C(=C\c2cc(Cl)c(O)c(Cl)c2)C1=O)Nc1ccccc1 |  | 20.6 µM (active) |

| Structure (SMILES) | activity, negative = fluorescence increase | Potency |
| --- | --- | --- |
| COc1ccc(NC(=O)C2(C)Cc3c(-c4cccc(NC(C)=O)c4)ccnc3O2)cn1 (stereo unspecified) | -5.51% (inactive) |  |
| COc1ccc(-c2cnc3c(NC=O)cc(-c4cc(OC)c(OC)c(OC)c4)cn23)cc1OC | -7.24% (inactive) |  |
| ClCC1NCC(c2ccccc2Cl)c2c1[nH]c1ccccc21 (stereo unspecified) | -1.72% [at 46.1 µM] (inactive) |  |
| COc1ccccc1C(=O)NC(=S)Nc1ccc(NC(=O)c2ccco2)cc1 | 0.442% (inactive) |  |
| COc1cc2c(cc1OC)C1=CC(=O)C(=O)N1C(C)(C)C2 |  | 17.7 µM (active) |
| COc1cc2ccccc2cc1C(=O)N/N=C/c1cccs1 | -8.47% (inactive) |  |
| Cn1c(=O)c2c(nc(NC3CCCC3)n2C)n(C)c1=O | -11.2% [at 46.1 µM] (inactive) |  |
| Cc1ccccc1OCC(=O)N/N=C/c1ccc(N(C)C)cc1 | -12.3% (inactive) |  |
| COc1ccc(Cn2c(C)nc3c(c2=O)c2nc4ccccc4nc2n3Cc2ccco2)cc1 |  | 5.8 µM (active) |
| Cc1ccc2nc(/C(C#N)=C/c3ccc(-c4cccc(Cl)c4)o3)[nH]c2c1 |  | 6.51 µM (active) |
| COc1ccc(C(=O)/C=C/Nc2ccc([N+](=O)[O-])cc2C)c(OC)c1 |  | 11.6 µM (active) |
| O=S(=O)(Nc1cc(Sc2ncn[nH]2)c(O)c2ccccc12)c1ccccc1 | -17.9% (inactive) |  |
| CCCn1c(C2CCCN2c2nc(-c3cccc(Br)c3)cs2)nc2ccccc21 (stereo unspecified) | 3.02% [at 46.1 µM] (inactive) |  |
| CCCSc1ncc(Cl)c(C(=O)Nc2sc3c(c2C(N)=O)CCCC3)n1 |  | 11.6 µM (active) |
| CC(=O)Nc1cccc(-c2cc(NC=O)c3ncc(-c4ccc(F)c(Cl)c4)n3c2)c1 | -14.5% (inactive) |  |
| Cc1ccc(C(=O)c2cc([N+](=O)[O-])ccc2N2CCN(C)CC2)cc1 | -1.12% (inactive) |  |
| Cc1ccc(CNC(=O)c2cccc3c2C(=O)c2ccc(N4CCCCC4)cc2S3(=O)=O)cc1 |  | 20.6 µM (active) |
| O=C(c1[nH]c(C(F)(F)F)nc1-c1ccccc1)N1CCN(c2cccc(C(F)(F)F)n2)CC1 | -6.94% (inactive) |  |
| O=C1CN(C(=O)c2cc(Br)c(Br)s2)c2ccccc2N1 | -12.4% (inactive) |  |
| CC1(C(=O)Nc2ccc3c(c2)OCO3)Cc2c(-c3ccccc3)ccnc2O1 (stereo unspecified) | 1.09% (inactive) |  |
| O=C(c1ccccc1)c1c2c(cc3sc4ccccc4[n+]13)-c1cccc3cccc-2c13 | -3.2% (inactive) |  |
| CCN(CC)c1ccc(/C=C/c2cc(-c3ccccc3)c3ccccc3n2)cc1 |  | 11.2 µM (active) |

| Structure (SMILES) | activity, negative = fluorescence increase | Potency |
| --- | --- | --- |
| Cc1cccc(NC(=O)/C(C#N)=C/c2cn(CC(=O)NCc3ccco3)c3ccccc23)c1C | -14.4% (inactive) |  |
| C/C(=N\Nc1nc(C)cc(-c2ccccc2)n1)c1ccc(F)cc1 | 9.12% [at 46.1 µM] (inactive) |  |
| CCN(CC)c1ccc2cc(-c3nc4sc5c(c4c(=O)[nH]3)CCC(C(C)(C)C)C5)c(=O)oc2c1 (stereo unspecified) | -8.91% [at 46.1 µM] (inactive) |  |
| Cc1ccc(NS(=O)(=O)c2cc([N+](=O)[O-])ccc2N/N=C/c2sc(N3CCOCC3)nc2-c2ccccc2)c(C)c1 |  | 0.158 µM (active) |
| COc1ccc(OC)c(C2C=C(c3ccc(C)c(C)c3)Nc3nnnn32)c1 (stereo unspecified) | -0.067% (inactive) |  |
| Cc1[nH][nH]c(=O)c1C(c1c(C)[nH][nH]c1=O)c1cn(Cc2ccccc2Cl)c2ccccc12 | -10.2% (inactive) |  |
| O=C(Cn1ncc(Cl)c(Cl)c1=O)NCC1CCCCC1 | -8.17% (inactive) |  |
| CC(C)(C)c1ccc(Cn2c(=O)cnc3ccccc32)cc1 | 13.5% [at 46.1 µM] (inactive) |  |
| S=C(Nc1cccc2ccccc12)NN1CCCCCC1 | 10.3% [at 46.1 µM] (inactive) |  |
| CCOC(=O)N1CCc2c(sc3c2C(=O)NC(c2ccc(N(C)C)cc2)N3)C1 (stereo unspecified) |  | 20.6 µM (active) |
| CC(=O)c1cccc(-c2ccnc3c2CC(C(=O)NCc2ccco2)O3)c1 (stereo unspecified) | -11.6% (inactive) |  |
| O=C(N/N=C/c1ccc2c(c1)OCO2)c1cc(-c2ccncc2)nc2ccccc12 | -7.14% (inactive) |  |
| COc1ccc(C)cc1NCc1cc(=O)oc2cc(-c3ccccc3)c(O)cc12 | -4.47% (inactive) |  |
| O=C(N/N=C/c1ccc2c(c1)OCO2)c1cc(-c2ccco2)nc2ccccc12 | -4.33% (inactive) |  |
| COc1ccc(-c2nc3c4ccccc4ccn3c2Cc2ccsc2)cc1OC | 3.28% (inactive) |  |
| Cc1cc(/C=C/c2ccnc3ccccc23)ccc1N |  | 18.4 µM (active) |
| Cc1nc2cc(NC(=O)CSc3nc4c(C)cccc4cc3C#N)ccc2s1 |  | 13 µM (active) |
| COCc1ccc(O)c2ncccc12 | 0.129% (inactive) |  |
| COc1cccc(C2=CC(c3cc(Br)ccc3F)n3nnnc3N2)c1 (stereo unspecified) | -2.71% [at 46.1 µM] (inactive) |  |
| NNC(=S)Nc1c(F)cc(F)cc1Br | 2.31% [at 46.1 µM] (inactive) |  |
| COc1ccc2ccccc2c1C1NC(=O)c2ccccc2N1 (stereo unspecified) | -12.9% (inactive) |  |
| CC1Cc2cc(S(=O)(=O)CCC(=O)NCc3ccc(Cl)cc3)ccc2N1C(=O)C1CC1 (stereo unspecified) | -12.7% [at 46.1 µM] (inactive) |  |
